# Source: ChEMBL document CHEMBL3433997, “St. Jude Leishmania screening dataset” (2016)
# Tests used:
# Type in all cases: functional
# [1] = molecular target: Solute carrier family 2, facilitated glucose transporter member 1 (Homo sapiens) (UniProt P11166); assay: ST_JUDE_LEISH: Cytotoxicity at 2uM final concentration against transgenic Leishmania Mexicana promastigotes LmGLUT1 that are glucose transport deficient and complemented with the human glucose transporter GLUT1. Activity is measured by DNA content using SYBR green in vitro
# Solute carrier family 2, facilitated glucose transporter member 1 (Homo sapiens), sequence (P11166 whole entry): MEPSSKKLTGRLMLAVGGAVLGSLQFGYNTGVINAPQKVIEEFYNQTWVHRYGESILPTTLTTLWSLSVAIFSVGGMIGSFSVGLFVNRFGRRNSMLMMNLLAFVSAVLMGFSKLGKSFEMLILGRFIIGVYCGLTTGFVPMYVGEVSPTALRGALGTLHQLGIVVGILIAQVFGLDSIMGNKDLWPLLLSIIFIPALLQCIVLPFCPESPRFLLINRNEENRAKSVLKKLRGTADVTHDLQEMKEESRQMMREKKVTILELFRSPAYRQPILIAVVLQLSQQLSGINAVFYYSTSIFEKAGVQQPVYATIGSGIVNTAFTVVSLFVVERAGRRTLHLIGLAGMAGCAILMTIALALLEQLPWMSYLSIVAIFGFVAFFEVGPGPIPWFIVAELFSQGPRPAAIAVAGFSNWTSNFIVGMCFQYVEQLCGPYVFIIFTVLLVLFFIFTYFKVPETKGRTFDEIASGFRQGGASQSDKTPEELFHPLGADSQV
# [2] = molecular target: Hexose transporter 1 (Plasmodium falciparum) (UniProt O97467); assay: ST_JUDE_LEISH: Cytotoxicity at 2uM final concentration against transgenic Leishmania Mexicana promastigotes LmPfHT that are glucose transport deficient and complemented with the Plasmodium falciparum hexose transporter. Activity is measured by DNA content using SYBR green in vitro
# [3] = molecular target: Glucose transporter (Leishmania mexicana) (UniProt O61059); assay: ST_JUDE_LEISH: Cytotoxicity at 2uM final concentration against transgenic Leishmania Mexicana promastigotes LmGT2 that are glucose transport deficient and complemented with the L. Mexicana glucose transporter 2. Activity is measured by DNA content using SYBR green in vitro
Structure (SMILES),inhibition [1] [%],inhibition [2] [%],inhibition [3] [%]
CN1CCCC(CN2CCN(Cc3cccc(-c4csc(-c5nc6ccccc6[nH]5)c4)c3)CC2)C1 (stereo unspecified),3.41,1.68,1.91
O=C(c1cccc(Br)c1)N1CCN(c2ccc([N+](=O)[O-])c(NC3CC3)c2)CC1,4.9,4.63,1.63
CCNc1cc(C(=O)N[C@@H](Cc2ccccc2)[C@H](O)CNC(C)(C)CSCC(C)C)cc(N2CCCC2=O)c1,1.84,2.11,-1.53
COc1cccc(NC(=O)c2cc(Br)cc(N3CCN(c4ccncc4)CC3)c2)c1,2.41,2.07,2.41
N=C1c2ccccc2CN1CC(=O)c1ccc(Cl)c(Cl)c1,0.66,2.37,2.53
Cc1c(Cc2ccccc2Cl)cnc2nc(N)nc(N)c12,18.9,37.5,24.1
CCc1ccc(C2CCN(CCCCNC(=O)c3ccc(NC(=O)c4ccc(Cl)cc4)cc3)CC2)c(OCC(=O)OC)c1,-0.04,1.79,1.25
COc1cc(NC(=O)NC(CCN2CCC3(CCc4ccccc43)CC2)c2ccc(Cl)c(Cl)c2)cc(OC)c1OC (stereo unspecified),0.41,0.09,-3.62
CN(C)c1ccc(C=C2SC(=N)N(c3nccs3)C2=O)cc1,3.25,5.28,4.86
COc1cc(OC)cc(C(=O)N2CCOC(CCN3CCC(c4ccccc4)CC3)(c3ccc(Cl)c(Cl)c3)C2)c1 (stereo unspecified),0.22,-0.92,-1.58
Cn1nc(-c2ccc(CN[C@@H]3CCc4ccc(O)cc43)cc2)c2cnc(NCCCN3CCCC3)nc21,1.97,0.42,1.31
COc1ccc2nccc([C@@H](O)CN3CCC(NCCOc4ccc(F)cc4Cl)CC3)c2c1,9.75,11.6,4.96
